Reference: PubChem BioAssay (EPA / NIEHS)
Calls of active or inactive are those of the source. Rule for the calls: active = hit-call score of the fitted dose curve at least 0.9, where 1 is the maximum; inactive = score below 0.9.

read-out: Cytochrome P450 2C19 (Homo sapiens) (UniProt P33261); assay: LTEA_HepaRG_CYP2C19: Life Technologies and Expression Analysis (LTEA) Assay for CYP2C19 using HepaRG (AID 2283482); conditions: mRNA level, 48 h; actives raise or lower the signal
Procedure: LTEA_HepaRG is a cell based, multiplexed-readout assay that uses HepaRG, a human liver cell line, with measurements taken at 48 hours after chemical dosing on a 96-well plate.LTEA_HepaRG_CYP2C19 is one of 102 assay component(s) measured in the LTEA HepaRG cell culture assay. It is a marker of NR mediated metabolism.Data from the assay component LTEA_HepaRG_CYP2C19 was analyzed into 1 endpoint. This assay endpoint, LTEA_HepaRG_CYP2C19, was analyzed with bidirectional fitting relative to DMSO as the negative control and baseline of activity. Using a type of inducible reporter, measures of mRNA induction for gain or loss-of-signal activity can be used to understand regulation of transcription factor activity. To generalize the intended target to other relatable targets, this assay endpoint is annotated to the cyp intended target family, where the subfamily is xenobiotic metabolism.
A total of 1060 chemcials from the ToxCast library were tested in eight-point concentration-response experiments. Cell culture and cytotoxicity assays were conducted at Thermo Fisher Scientific's Custom Services facility (Madison, WI). A single lot of human HepaRG cells (Thermo Fisher Scientific, Frederick, MD) was used for the cell culture experiments. 96-well format collagen type I coated plates of human HepaRG cells were prepared using established methods. Briefly, cryopreserved HepaRG cells were thawed, plated at a density of approximately 100,000 cells/well in HepaRG Thaw, Plate, and General Purpose media (HPRG770, Thermo Fisher Scientific), and incubated for 48 hours. 0.5% DMSO was selected as vehicle control to balance the requisite need of DMSO in HepaRG cultures to maintain differentiation (for example, baseline metabolism, proportions of hepatocytes vs. cholangiocytes), while enabling further hepatic receptor pathway activation (for example, PXR and CAR) in response to chemical exposure. 48 hours after plating, the culture medium was replaced with HepaRG Serum-Free Incudtion Media. Cells were exposed to each test chemical in duplicate and maintained in CO2 incubators for another 48 hours. Chemical plates were thawed to room temperature and 200x concentrations of treatment groups were prepared. 8-point conentration-reponse curves were made with the highest exposure at 100 uM, followed by half-log dilutions, all in 0.5% DMSO. Each test plate contained variouse controls, induction positive controls (1mM phenobarbital), cytotoxicity positive controls ([…] aflatoxin B1), vehicle controls (0.5% DMSO), and total lysis controls (0.5% DMSO). Cell morphology images were taken using an Essen IncuCyte FLR automated microscope, with six 96-well plates imaged in about 24 minutes. Images were captured and exported and JPEG files. Spent culture media was transfered to black-well plates for the LDH assay, and remaining media was sorted at -80 C for later use. Cells were treated with RLT buffer and frozen until shipped for gene expression analysis. Total RNA was isolated from the cell suspension in 75 uL of Buffer RLT (Qiagen, Germantown, MD 20874) by Quintiles/Expression Analysis (Durham, NC) using a custom isolation procedure. Total RNA from each plate well was transferred to a preamplification plate. Fluidigm's 96.96 Dynamic ArrayTM (Fluidigm, Amsterdam, the Netherlands) technology was used for gene expression analyses by quantitative reverse transcription polymerase chain reaction (qRT-PCR, performed by Quintiles/Expression Analysis, Durham, NC)89. Standard TaqManTM Assays (Applied Biosystems/ThermoFisher Scientific, Foster City, CA) were used to assess the expression of 93 genes selected based on their selectivity and sensitivity to important hepatic receptors known to be modulated by environmental chemicals; importance in human hepatocyte functionality; and hepatotoxicity. […]

Chain of Cytochrome P450 2C19 (Homo sapiens) (P33261 whole entry, looked up): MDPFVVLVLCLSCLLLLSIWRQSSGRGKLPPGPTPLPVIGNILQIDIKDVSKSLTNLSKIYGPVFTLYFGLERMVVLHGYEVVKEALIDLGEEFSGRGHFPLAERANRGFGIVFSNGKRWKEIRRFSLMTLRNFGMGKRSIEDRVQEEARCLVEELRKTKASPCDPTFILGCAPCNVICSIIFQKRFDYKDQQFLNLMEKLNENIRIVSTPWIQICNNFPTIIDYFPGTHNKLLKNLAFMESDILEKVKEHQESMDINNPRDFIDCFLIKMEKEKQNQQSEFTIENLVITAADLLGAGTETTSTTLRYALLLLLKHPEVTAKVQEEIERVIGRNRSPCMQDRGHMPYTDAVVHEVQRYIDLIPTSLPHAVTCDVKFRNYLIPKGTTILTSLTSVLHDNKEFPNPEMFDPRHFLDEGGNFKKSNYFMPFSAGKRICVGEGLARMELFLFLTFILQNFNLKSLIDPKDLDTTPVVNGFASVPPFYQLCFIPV

SMILES	outcome	AC50
CC(C)O.CC(C)O.OCCN(CCO)CCO.OCCN(CCO)CCO.[Ti]	inactive	–
O=C(N[C@H]1CN2CCC1CC2)c1ccc2c(c1)OCCO2	inactive	–
CCCCCCCCCCCCc1cccc(S(=O)(=O)O)c1	–	22.7 µM (active)
Clc1cccc(Cl)c1	inactive	–
COc1ccccc1N	inactive	–
Cc1cc(C)cc(C)c1	inactive	–
CC(C)(C)c1ccccc1O	–	1.47 µM (active)
Clc1cccc(Cl)c1Cl	inactive	–
Oc1cc(Cl)c(Cl)cc1Cl	inactive	–
N#Cc1cccnc1	inactive	–
CN(C)C(=S)S	inactive	–
OCCN(CCO)CCO	inactive	–
O=C(O)C1(c2ccc3c(c2)OC[C@H](Cc2ccc(-c4ccccc4)cc2)[C@H]3O)CCCC1	inactive	–
